# Experiments:
# Assay in all cases: DAPPL (digital affinity profiling via proximity ligation, sequencing); 10 mM Tris-HCl pH 7.5, 50 mM NaCl, 1 mM DTT, 4% glycerol, room temperature, 30 min; GST-TFs on glutathione beads, 16-mer random dsDNA library, 0.1% formaldehyde crosslink after washing; high values mean tight binding
# FLI1 = molecular target: T1, FLI1 (Homo sapiens, UniProt Q01543 1-452); details: protein: recombinant; tags: N-terminal GST; dsDNA, one strand shown
# T1 sequence: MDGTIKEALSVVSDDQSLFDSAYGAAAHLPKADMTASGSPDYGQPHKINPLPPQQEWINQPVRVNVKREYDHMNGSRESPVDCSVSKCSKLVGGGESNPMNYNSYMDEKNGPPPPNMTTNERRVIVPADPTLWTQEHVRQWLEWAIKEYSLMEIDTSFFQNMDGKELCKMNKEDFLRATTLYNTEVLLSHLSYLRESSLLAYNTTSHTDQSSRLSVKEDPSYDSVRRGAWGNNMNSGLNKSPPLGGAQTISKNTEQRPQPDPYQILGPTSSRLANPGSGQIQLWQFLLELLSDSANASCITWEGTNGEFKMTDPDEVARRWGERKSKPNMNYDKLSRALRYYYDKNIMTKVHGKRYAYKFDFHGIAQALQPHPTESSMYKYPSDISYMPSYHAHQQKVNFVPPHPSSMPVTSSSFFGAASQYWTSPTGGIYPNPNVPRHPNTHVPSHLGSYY
# Method in brief: (§1)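 Pools were built from human transcription factors expressed in yeast as GST fusions, captured on glutathione beads and DNA-barcoded, along with a tag-only sample. Incubation with 200 nmole of a 16-mer random double-stranded DNA library lasted 30 min at room temperature in Tris/NaCl/DTT/glycerol buffer, and was followed by washing, 0.1% formaldehyde crosslinking, proximity ligation, PCR amplification and Illumina NextSeq500 sequencing. Binding signal is the quotient of each hexamer's read frequency for a factor and its frequency for the tag-only sample.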
# ELK1 = molecular target: T2, ELK1 (Homo sapiens, UniProt P19419 1-428); details: protein: recombinant; tags: N-terminal GST; dsDNA, one strand shown
# T2 sequence: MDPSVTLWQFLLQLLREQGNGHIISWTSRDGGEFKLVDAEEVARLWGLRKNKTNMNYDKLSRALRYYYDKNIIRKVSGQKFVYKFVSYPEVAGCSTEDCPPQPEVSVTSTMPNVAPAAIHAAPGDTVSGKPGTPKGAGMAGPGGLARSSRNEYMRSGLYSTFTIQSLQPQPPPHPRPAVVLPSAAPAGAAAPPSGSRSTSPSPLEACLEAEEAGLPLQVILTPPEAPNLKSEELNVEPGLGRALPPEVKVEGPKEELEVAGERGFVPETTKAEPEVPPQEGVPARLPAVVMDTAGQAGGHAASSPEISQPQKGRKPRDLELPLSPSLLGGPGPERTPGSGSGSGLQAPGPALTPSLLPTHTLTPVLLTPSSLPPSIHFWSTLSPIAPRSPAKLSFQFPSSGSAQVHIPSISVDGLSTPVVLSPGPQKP
# Method in brief: as §1
# GABPA = molecular target: T3, GABPA (Homo sapiens, UniProt Q06546 1-454); details: protein: recombinant; tags: N-terminal GST; dsDNA, one strand shown
# T3 sequence: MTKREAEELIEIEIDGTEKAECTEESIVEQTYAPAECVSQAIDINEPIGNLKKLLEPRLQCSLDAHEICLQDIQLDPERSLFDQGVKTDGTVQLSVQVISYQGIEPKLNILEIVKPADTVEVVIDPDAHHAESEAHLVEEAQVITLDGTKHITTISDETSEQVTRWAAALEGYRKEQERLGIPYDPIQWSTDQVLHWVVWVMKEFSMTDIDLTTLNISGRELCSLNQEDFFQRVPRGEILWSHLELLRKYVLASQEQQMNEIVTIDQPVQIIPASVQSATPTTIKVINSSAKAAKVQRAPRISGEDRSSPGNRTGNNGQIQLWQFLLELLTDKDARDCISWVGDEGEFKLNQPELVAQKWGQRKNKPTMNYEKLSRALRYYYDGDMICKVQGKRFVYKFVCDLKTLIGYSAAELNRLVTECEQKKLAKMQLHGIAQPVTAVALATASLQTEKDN
# Method in brief: as §1
# ERG = molecular target: T4, ERG (Homo sapiens, UniProt P11308 1-479); details: protein: recombinant; tags: N-terminal GST; dsDNA, one strand shown
# T4 sequence: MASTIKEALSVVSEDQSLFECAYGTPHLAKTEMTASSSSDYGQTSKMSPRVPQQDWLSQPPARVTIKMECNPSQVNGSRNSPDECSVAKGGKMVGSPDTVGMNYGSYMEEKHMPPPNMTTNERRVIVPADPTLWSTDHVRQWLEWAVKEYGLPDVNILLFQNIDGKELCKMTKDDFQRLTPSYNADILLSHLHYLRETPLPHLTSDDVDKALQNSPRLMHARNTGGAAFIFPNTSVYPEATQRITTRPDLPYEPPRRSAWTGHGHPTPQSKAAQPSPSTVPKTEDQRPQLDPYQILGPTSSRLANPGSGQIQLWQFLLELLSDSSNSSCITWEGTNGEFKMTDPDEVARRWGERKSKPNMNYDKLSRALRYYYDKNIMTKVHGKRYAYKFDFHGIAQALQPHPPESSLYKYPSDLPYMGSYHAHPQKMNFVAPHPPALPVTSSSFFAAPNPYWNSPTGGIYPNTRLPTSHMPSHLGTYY
# Method in brief: as §1
# ELF1 = ELF1 (Homo sapiens, UniProt P32519 1-619); details: protein: recombinant; tags: N-terminal GST; dsDNA, one strand shown
# Method in brief: as §1
# EHF = molecular target: T5, EHF (Homo sapiens, UniProt Q9NZC4 1-300); details: protein: recombinant; tags: N-terminal GST; dsDNA, one strand shown
# T5 sequence: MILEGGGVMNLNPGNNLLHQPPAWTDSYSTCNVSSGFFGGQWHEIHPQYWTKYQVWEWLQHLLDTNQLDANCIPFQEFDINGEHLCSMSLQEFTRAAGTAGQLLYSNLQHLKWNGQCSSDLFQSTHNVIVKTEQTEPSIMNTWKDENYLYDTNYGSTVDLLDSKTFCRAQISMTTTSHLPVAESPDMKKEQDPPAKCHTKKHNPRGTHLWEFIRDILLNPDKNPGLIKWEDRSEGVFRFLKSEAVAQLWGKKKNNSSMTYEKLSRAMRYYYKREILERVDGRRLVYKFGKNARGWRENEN
# Method in brief: as §1
# SPI1 = SPI1 (Homo sapiens, UniProt P17947 1-270); details: protein: recombinant; tags: N-terminal GST; dsDNA, one strand shown
# Method in brief: as §1
# SPIB = SPIB (Homo sapiens, UniProt Q01892 1-262); details: protein: recombinant; tags: N-terminal GST; dsDNA, one strand shown
# Method in brief: as §1
# ELK3 = molecular target: T6, ELK3 (Homo sapiens, UniProt P41970 1-407); details: protein: recombinant; tags: N-terminal GST; dsDNA, one strand shown
# T6 sequence: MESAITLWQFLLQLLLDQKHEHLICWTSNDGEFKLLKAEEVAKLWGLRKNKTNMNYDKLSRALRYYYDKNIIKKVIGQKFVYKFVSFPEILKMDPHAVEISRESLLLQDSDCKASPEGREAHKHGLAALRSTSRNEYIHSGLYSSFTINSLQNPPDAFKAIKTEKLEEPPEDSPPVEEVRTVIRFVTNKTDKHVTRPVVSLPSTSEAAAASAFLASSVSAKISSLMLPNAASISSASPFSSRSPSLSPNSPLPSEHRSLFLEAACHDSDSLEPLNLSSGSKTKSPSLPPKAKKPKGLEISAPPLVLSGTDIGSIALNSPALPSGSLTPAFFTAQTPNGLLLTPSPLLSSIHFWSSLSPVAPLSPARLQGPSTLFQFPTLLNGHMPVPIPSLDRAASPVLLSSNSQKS
# Method in brief: as §1
# FEV = molecular target: T7, FEV (Homo sapiens, UniProt Q99581 1-238); details: protein: recombinant; tags: N-terminal GST; dsDNA, one strand shown
# T7 sequence: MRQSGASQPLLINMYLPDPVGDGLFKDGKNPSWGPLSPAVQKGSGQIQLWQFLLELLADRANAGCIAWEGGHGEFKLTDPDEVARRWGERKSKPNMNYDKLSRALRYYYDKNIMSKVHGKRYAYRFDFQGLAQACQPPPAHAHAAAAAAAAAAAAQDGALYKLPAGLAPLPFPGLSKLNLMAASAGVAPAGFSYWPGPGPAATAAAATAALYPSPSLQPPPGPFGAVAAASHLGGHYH
# Method in brief: as §1
# ETV5 = ETV5 (Homo sapiens, UniProt P41161 1-510); details: protein: recombinant; tags: N-terminal GST; dsDNA, one strand shown
# Method in brief: as §1
# HSF1 = HSF1 (Homo sapiens, UniProt Q00613 1-529); details: protein: recombinant; tags: N-terminal GST; chain copies: 3; dsDNA, one strand shown
# Method in brief: as §1
# SPIC = molecular target: T8, SPIC (Homo sapiens, UniProt Q8N5J4 1-248); details: protein: recombinant; tags: N-terminal GST; dsDNA, one strand shown
# T8 sequence: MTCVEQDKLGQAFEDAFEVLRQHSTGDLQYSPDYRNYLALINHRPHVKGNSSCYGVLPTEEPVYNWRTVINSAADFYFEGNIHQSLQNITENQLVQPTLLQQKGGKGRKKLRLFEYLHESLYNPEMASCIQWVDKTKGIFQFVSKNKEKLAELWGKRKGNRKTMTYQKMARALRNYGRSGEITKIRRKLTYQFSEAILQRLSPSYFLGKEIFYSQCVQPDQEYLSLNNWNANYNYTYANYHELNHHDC
# Method in brief: as §1
# ELF4 = ELF4 (Homo sapiens, UniProt Q99607 1-663); details: protein: recombinant; tags: N-terminal GST; dsDNA, one strand shown
# Method in brief: as §1
# ELK4 = molecular target: T9, ELK4 (Homo sapiens, UniProt P28324-2 1-405); details: protein: recombinant; tags: N-terminal GST; dsDNA, one strand shown
# T9 sequence: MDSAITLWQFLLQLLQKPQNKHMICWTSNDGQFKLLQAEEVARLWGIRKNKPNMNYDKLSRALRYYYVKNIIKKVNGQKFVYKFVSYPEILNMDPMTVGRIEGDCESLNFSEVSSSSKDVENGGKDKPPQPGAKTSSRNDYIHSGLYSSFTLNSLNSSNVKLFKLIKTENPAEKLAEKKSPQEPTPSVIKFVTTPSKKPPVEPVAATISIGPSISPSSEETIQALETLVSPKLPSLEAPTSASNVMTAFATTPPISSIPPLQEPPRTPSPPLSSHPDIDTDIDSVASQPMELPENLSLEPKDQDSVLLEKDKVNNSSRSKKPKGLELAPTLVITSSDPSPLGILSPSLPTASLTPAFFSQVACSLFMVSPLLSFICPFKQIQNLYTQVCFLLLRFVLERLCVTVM
# Method in brief: as §1
# ETV2 = molecular target: T10, ETV2 (Homo sapiens, UniProt O00321 1-342); details: protein: recombinant; tags: N-terminal GST; dsDNA, one strand shown
# T10 sequence: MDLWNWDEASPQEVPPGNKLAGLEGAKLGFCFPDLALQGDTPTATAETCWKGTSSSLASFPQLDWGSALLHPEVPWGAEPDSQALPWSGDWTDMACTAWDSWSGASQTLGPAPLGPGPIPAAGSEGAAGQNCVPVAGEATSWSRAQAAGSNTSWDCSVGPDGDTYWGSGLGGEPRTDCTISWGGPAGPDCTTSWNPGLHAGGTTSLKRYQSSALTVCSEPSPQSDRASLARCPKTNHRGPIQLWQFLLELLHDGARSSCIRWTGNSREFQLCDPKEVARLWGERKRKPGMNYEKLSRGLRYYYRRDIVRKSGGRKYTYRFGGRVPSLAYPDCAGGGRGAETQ
# Method in brief: as §1
# ELF3 = molecular target: T11, ELF3 (Homo sapiens, UniProt P78545 1-371); details: protein: recombinant; tags: N-terminal GST; dsDNA, one strand shown
# T11 sequence: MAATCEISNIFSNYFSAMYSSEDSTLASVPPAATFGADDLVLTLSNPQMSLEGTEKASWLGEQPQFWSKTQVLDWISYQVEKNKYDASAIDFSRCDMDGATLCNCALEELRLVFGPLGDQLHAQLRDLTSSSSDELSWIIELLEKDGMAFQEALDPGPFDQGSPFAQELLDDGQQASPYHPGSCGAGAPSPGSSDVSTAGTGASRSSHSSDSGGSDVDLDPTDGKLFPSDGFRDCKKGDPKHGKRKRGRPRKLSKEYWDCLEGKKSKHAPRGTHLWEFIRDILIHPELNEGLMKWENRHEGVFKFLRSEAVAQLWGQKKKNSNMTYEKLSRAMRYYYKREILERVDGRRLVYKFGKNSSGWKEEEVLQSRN
# Method in brief: as §1
# CRX = CRX (Homo sapiens, UniProt O43186 1-299); details: protein: recombinant; tags: N-terminal GST; dsDNA, one strand shown
# Method in brief: as §1
# ETV1 = ETV1 (Homo sapiens, UniProt P50549 1-477); details: protein: recombinant; tags: N-terminal GST; dsDNA, one strand shown
# Method in brief: as §1
# Chain of HSF1 (Q00613 whole entry): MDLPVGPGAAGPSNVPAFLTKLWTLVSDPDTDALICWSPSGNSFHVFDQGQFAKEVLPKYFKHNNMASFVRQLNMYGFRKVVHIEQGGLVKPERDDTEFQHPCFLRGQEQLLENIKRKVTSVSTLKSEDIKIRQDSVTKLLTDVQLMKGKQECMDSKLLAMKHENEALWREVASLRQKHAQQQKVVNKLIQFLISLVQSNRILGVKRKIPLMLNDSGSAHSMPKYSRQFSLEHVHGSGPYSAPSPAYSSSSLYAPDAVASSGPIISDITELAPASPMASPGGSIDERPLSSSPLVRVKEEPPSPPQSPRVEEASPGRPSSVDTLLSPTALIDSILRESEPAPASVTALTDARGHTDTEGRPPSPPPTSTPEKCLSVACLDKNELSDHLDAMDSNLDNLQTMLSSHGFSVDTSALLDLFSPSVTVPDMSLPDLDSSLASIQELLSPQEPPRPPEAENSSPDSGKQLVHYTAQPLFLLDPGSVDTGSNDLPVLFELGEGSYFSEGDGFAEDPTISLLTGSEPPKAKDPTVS
# Chain of ELF4 (Q99607 whole entry): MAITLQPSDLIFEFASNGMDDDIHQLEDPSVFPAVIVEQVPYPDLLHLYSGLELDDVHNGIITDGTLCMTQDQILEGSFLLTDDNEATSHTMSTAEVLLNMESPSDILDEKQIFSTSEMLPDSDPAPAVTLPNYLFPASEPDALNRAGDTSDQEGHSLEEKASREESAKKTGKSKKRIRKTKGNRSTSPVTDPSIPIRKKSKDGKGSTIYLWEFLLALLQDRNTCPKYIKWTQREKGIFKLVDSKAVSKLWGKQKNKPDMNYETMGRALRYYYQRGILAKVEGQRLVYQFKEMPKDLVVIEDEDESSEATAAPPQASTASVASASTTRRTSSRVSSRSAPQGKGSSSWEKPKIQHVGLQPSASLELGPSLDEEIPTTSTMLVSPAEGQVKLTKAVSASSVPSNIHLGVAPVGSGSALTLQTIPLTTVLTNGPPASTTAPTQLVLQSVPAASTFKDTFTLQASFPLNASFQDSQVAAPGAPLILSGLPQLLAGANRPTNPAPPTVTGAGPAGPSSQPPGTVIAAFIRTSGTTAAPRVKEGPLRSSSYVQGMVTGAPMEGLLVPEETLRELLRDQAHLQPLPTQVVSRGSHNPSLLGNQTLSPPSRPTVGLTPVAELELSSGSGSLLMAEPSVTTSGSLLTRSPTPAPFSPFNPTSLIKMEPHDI
# Chain of ETV5 (P41161 whole entry): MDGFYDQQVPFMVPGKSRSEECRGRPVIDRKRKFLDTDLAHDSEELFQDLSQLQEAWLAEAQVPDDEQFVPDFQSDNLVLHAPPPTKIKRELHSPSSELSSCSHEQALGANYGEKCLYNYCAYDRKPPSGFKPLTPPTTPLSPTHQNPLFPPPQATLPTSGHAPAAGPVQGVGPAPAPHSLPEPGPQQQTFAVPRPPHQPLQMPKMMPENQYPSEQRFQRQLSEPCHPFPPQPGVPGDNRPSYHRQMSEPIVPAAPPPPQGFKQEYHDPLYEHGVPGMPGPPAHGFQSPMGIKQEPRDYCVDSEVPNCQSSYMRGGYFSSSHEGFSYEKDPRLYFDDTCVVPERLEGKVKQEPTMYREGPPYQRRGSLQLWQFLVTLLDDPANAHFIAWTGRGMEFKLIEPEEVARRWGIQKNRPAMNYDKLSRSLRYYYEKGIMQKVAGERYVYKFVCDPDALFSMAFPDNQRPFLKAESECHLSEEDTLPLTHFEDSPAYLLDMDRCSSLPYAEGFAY
# Chain of ELF1 (P32519 whole entry): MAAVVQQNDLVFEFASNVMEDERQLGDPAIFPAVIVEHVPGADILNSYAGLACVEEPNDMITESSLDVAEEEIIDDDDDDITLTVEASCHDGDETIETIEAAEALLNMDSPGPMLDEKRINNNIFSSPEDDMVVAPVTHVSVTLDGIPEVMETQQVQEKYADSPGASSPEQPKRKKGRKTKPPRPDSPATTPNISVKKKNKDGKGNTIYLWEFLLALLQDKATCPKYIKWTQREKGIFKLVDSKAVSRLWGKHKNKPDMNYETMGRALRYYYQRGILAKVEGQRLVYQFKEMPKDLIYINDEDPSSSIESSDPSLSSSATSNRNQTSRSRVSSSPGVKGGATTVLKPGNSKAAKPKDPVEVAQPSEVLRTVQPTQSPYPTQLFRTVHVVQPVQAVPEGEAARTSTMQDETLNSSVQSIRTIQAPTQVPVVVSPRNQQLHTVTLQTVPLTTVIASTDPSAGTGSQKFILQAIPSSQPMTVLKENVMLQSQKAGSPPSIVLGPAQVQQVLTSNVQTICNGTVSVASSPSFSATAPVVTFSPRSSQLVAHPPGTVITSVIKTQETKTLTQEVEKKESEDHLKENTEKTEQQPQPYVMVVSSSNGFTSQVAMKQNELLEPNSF
# Chain of ETV1 (P50549 whole entry): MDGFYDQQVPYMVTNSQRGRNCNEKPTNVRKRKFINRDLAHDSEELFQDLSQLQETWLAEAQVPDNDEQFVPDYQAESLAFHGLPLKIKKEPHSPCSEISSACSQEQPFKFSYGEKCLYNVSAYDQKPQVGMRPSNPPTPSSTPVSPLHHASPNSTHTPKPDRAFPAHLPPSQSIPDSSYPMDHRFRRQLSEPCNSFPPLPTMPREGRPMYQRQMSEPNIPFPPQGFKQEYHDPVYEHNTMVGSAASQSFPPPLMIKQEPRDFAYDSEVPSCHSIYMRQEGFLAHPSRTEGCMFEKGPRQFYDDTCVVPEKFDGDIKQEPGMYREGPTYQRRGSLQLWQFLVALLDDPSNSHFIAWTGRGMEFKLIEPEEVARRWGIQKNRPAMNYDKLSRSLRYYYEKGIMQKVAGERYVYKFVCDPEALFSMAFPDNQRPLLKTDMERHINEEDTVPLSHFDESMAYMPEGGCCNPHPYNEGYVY
# Chain of SPIB (Q01892 whole entry): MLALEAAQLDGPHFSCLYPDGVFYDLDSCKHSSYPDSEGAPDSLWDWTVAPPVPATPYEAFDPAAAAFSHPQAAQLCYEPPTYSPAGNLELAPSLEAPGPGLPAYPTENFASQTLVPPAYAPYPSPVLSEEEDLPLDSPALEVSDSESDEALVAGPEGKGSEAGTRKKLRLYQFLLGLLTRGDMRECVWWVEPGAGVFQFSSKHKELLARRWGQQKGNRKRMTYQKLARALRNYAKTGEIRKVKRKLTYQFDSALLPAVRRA
# Chain of CRX (O43186 whole entry): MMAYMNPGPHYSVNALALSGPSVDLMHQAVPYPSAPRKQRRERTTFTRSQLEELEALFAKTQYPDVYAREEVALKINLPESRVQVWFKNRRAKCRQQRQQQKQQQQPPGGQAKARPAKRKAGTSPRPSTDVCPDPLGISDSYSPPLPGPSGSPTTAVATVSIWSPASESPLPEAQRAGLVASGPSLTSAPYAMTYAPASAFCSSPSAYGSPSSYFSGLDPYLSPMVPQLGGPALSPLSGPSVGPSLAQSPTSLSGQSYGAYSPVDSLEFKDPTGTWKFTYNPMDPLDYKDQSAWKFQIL
sequence,measurement,setting,value
TTACGG,binding signal,FLI1,"1.3 fold enrichment (6-mer frequency, TF over GST control)"
same,binding signal,ELK1,"1.23 fold enrichment (6-mer frequency, TF over GST control)"
same,binding signal,GABPA,"1.22 fold enrichment (6-mer frequency, TF over GST control)"
same,binding signal,ERG,"1.31 fold enrichment (6-mer frequency, TF over GST control)"
same,binding signal,ELF1,"1.26 fold enrichment (6-mer frequency, TF over GST control)"
same,binding signal,EHF,"1.31 fold enrichment (6-mer frequency, TF over GST control)"
same,binding signal,SPI1,"1.37 fold enrichment (6-mer frequency, TF over GST control)"
same,binding signal,SPIB,"1.38 fold enrichment (6-mer frequency, TF over GST control)"
same,binding signal,ELK3,"1.48 fold enrichment (6-mer frequency, TF over GST control)"
same,binding signal,FEV,"1.22 fold enrichment (6-mer frequency, TF over GST control)"
same,binding signal,ETV5,"1.27 fold enrichment (6-mer frequency, TF over GST control)"
same,binding signal,HSF1,"1.43 fold enrichment (6-mer frequency, TF over GST control)"
same,binding signal,SPIC,"1.26 fold enrichment (6-mer frequency, TF over GST control)"
same,binding signal,ELF4,"1.25 fold enrichment (6-mer frequency, TF over GST control)"
same,binding signal,ELK4,"1.19 fold enrichment (6-mer frequency, TF over GST control)"
same,binding signal,ETV2,"1.36 fold enrichment (6-mer frequency, TF over GST control)"
same,binding signal,ELF3,"1.35 fold enrichment (6-mer frequency, TF over GST control)"
same,binding signal,CRX,"1.86 fold enrichment (6-mer frequency, TF over GST control)"
same,binding signal,ETV1,"1.25 fold enrichment (6-mer frequency, TF over GST control)"
